# gsp antagonist – antagonizes gsp, the McCune-Albright syndrome mutation; gsp-mutant cells, cAMP HTRF, 30 min; AID 624288; Potency, µM (series often up to 76.9 µM), most hits filed as inhibitors; 340,000 tested, 0.4% active; calls by dose curve; cell line not stated here;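 further: intracellular cAMP measured with PDE inhibitor Ro 20-1724 present during compound exposure; nearly all actives have a fitted effect of over 65% in size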
#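 HTRF cAMP read-out (cAMP-d2 plus anti-cAMP antibody-K in lysis buffer, 30 min RT). Before lysis, cells are exposed to compounds with […] for 30 min at 37C in DPBS containing Ca/Mg, BSA and Tween 20.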
# RXFP1 agonist – RXFP1 (human) receptor agonism; HEK293T-RXFP1 cAMP TR-FRET, 30 min; response scale: percent of porcine relaxin response, buffer zero; Potency, µM (series often up to 57.5 µM), actives largely listed as activators; 370,000 tested, 0.3% active; further: nearly all actives have a fitted effect of over 60% in size
# Target sequence (Q9HBX9 whole entry, looked up): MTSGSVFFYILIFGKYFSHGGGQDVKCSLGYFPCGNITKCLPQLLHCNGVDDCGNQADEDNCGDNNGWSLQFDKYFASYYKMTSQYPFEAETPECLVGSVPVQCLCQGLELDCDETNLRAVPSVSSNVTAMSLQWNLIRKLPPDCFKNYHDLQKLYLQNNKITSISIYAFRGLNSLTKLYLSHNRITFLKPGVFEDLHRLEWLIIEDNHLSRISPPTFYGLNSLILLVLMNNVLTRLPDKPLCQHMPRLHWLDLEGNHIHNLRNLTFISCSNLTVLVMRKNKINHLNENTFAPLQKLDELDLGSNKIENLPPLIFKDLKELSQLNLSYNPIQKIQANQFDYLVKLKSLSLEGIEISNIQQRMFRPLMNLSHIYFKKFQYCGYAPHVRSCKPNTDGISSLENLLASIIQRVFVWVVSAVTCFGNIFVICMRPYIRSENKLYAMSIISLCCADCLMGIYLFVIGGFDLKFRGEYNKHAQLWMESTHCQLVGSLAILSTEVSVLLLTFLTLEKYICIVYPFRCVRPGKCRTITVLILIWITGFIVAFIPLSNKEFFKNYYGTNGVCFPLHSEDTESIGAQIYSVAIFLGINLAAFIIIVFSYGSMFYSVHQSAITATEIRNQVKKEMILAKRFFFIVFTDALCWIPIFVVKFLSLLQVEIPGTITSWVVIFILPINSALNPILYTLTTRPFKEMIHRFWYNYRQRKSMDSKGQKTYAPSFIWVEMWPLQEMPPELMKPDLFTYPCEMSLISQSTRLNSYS
#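 cAMP rise read by TR-FRET after 30 min, 37C compound exposure (up to 58 uM) in RXFP1-transfected HEK293 cells with Ro 20174 present. EC50 from Hill-equation fits, with 29 nM porcine relaxin as 100% and buffer as basal.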
# Tb PFK block – inhibitors of T. brucei phosphofructokinase | Potency, µM (titrated, usually from 57.5 µM), actives largely listed as inhibitors | O15648 | 330,000 tested, 0.17% active | T. brucei PFK, ADP-Glo luminescence; further: nearly all actives have a fitted effect of over 60% in size
#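 PFK 1.25 nM, F6P 0.5 mM, ATP 0.1 mM, 0.1 M TEA pH 8.0, 5 mM MgCl2, 0.01% Tween20, 0.1% BSA; 45 min RT. ADP-Glo readout. qHTS titration up to 57 uM; curves fitted, compounds curve-classed.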
# p53 reactivator – mutant p53 re-activation in reporter cells. H1299 p53-A138V BP100-luciferase reporter, luminescence, 24 h. Potency, µM (doses to about 92.2 µM), actives largely listed as activators. 320,000 tested, 0.063% active; further: nearly all actives have a fitted effect of over 45% in size
#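 H1299 (p53-null), stable ts p53-A138V + BP100-Luc; 1000 cells/well, Opti-MEM/10% FBS; cpd 4 pt, 1:5; 24 h, 37 deg C, 5% CO2; detection reagent 10 min RT; luminescence.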
# RXFP1 antagonist – blocks the human relaxin receptor RXFP1. HEK293-RXFP1, relaxin-stimulated cAMP HTRF, 30 min; active compounds read low. AID 1259400. activity change, negative = inhibition, % at 57.5 µM. Q9HBX9. 350,000 tested, 0.59% active;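 active means activity change of -60% or lower, but not beyond a set lower limit; inconclusive means change between -60% and -40%, or beyond the set limit; inactive means change above -40%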
# gsp ag – agonists of gsp mutant (McCune-Albright syndrome); gsp mutant cells, cAMP HTRF, 30 min; Potency, µM (highest dose often 76.9 µM), actives largely listed as activators; 340,000 tested, 0.13% active; active means well fitted activation curve with a large enough effect; inconclusive means small, poorly fitted or top-dose-only effect, or another doubt; inactive means no such curve, though single readings can be large or run the other way; cell line not stated here;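 further: phosphodiesterase inhibitor Ro 20-1724 added with compounds to block cAMP breakdown; nearly all actives have a fitted effect of over 60% in size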
#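 Cells in DMEM/10% FBS with G418 were pretreated with compounds in DMSO plus […] (300 uM stock) for 30 min at 37C. cAMP was measured by HTRF (cAMP-d2 plus anti-cAMP antibody-K) after 30 min at room temperature.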
# Hits are given with their value; . = inactive; ? = inconclusive; / = no result given; ! = a repeat was not active; [ ] = another dose, or the depositor's remark. Most compounds without a hit are left out; they make up all but 1.1% or so of the library. Unless noted, the call rests on the fitted dose curve; in most records, active means well fitted curve in the direction sought with a large enough effect; inconclusive means small, poorly fitted or top-dose-only effect, or another doubt; inactive means no such curve, though single readings can be large; an effect the other way counts as inactive or inconclusive.
SMILES,gsp antagonist,RXFP1 agonist,Tb PFK block,p53 reactivator,RXFP1 antagonist,gsp ag
Cc1cccc(CS(=O)(=O)c2ncc(Cl)c(C(=O)Nc3nnc(C(C)C)s3)n2)c1,20µM,.,.,.,?,.[15.4 µM]
Nc1nonc1-n1nnc(C(=O)N/N=C/c2ccc3c(c2)OCO3)c1-c1ccccc1,35µM,.,.,.,.,.[15.4 µM]
CCOC(=O)C1CCCN(C(=O)c2ccccc2Oc2ccccc2)C1 (stereo unspecified),.,.,.,.,.,.
Cc1ccc(-c2noc(CCC(=O)NCCCN3CCN(c4cccc(Cl)c4)CC3)n2)cc1,.[15.4 µM],.,.,.,-64.0,.
CN(C)c1ccc(/C=N/n2c(-c3cccnc3)n[nH]c2=S)cc1,?,.,.,.,.,.
CC(=O)Nc1scc(-c2ccccc2)[n+]1-c1ccc(C)cc1,50µM,.,.,.,.,.
CCOc1cc(N2CCOCC2)c(OCC)cc1NC(=O)c1c(C)noc1C,35µM,.,.,.,.,.
CCOc1ccc2[nH]c(=O)c(CN(Cc3cccs3)C(CC)c3nnnn3C(C)(C)CC)cc2c1 (stereo unspecified),.,.,.,.,.,.
Cc1ccc(NC(=O)/C(C#N)=C/c2cc(C)n(-c3ccc(Br)cc3)c2C)cc1C,/,.,/,/,-63,/
O=C(c1cccc(Oc2ccc([N+](=O)[O-])cc2Cl)c1)N1CCCCC1,.,.,.,.,.,.
CN(Cc1ccccc1F)c1nc(-c2cccnc2)nc2ccccc12,?,.,.,.,-67.3,.[15.4 µM]
CCCCNC(=O)c1ccc(NC(=O)CC2SC(N3CCCC3)=NC2=O)cc1 (stereo unspecified),.,.,.,.,.,?
Cc1ccc(-n2ncc(C(=O)NCCN3CCC(Cc4ccccc4)CC3)c2C2CCN(C(=O)OC(C)(C)C)CC2)cc1,/,.,/,/,-68.7,/
CC(C)=NNc1nc(-c2ccccc2)cs1,.,.,.,?,.,.
COc1ccc(NC(=O)c2ccc(-c3ccc([N+](=O)[O-])cc3)o2)cc1,.,.,.,.,.,.
C/C(N)=C(/C#N)C(=O)CSc1nn(-c2ccc(Cl)cc2)c(=S)s1,50.1µM,.,.,?,.,.
Cc1ccc(NS(=O)(=O)c2cccc(C(=O)NNC(=O)c3cccn3C)c2)c(C)c1,.,.,.,.,.,.[15.4 µM]
C=COCCNC(=S)Nc1ccccc1,.,.,.,.,.,.[15.4 µM]
OCCN1CCN(C(=S)Nc2cccc(C(F)(F)F)c2)CC1,.,.,.,.,-68.5!,.
CC(=O)Nc1ccc(NC(=O)c2ccc(-n3c(C)ccc3C)cc2)cc1,.,.,.,25.1µM,.,.
CN(C)S(=O)(=O)c1ccc(Cl)c(C(=O)OCC(=O)NC(=O)NC2CCCC2)c1,1µM,.,.,.,.,.
COc1ccc(NC(=S)NC(=O)/C=C/c2ccco2)c(OC)c1,?,.,.,/,-81,.
N#Cc1c(-c2ccccc2)cc(-c2cccs2)nc1SCC(=O)O,.,.,.,.,.,.[15.4 µM]
O=C(COc1ccc2c3c(c(=O)oc2c1)CCC3)NCCCN1CCOCC1,.,.,.,.,.,?
Cc1ccccc1S(=O)(=O)Cc1ccc(C(=O)N(C)C2CCCCC2)o1,50.1µM,.,.,.,.,?
SMILES,gsp antagonist,RXFP1 agonist,Tb PFK block,p53 reactivator,RXFP1 antagonist,gsp ag
CN(C)C(=O)C#Cc1ccccc1,.,.,.,.,.,.[15.4 µM]
Cc1ccc(Nc2nc3nonc3[nH]c2=O)cc1Cl,28µM,.,.,.,.,.
O=C(CSc1n[nH]c(=O)n1C1CC1)Nc1cc(Cl)ccc1Oc1ccccc1,35µM,.,.,.,.,.
O=C(Nc1ccc(O)cc1C(=O)O)c1ccc2c(c1)C(=O)N(Cc1ccco1)C2=O,32µM,.,.,.,.,.
C/C(N)=C(/C#N)C(=O)CSc1nnc(SCc2ccc(Cl)cc2)s1,?,.,.,.,.,.
CN(c1ccccc1)S(=O)(=O)c1cccc(C(=O)Nc2nccs2)c1,.,.,.,.,.,.
N#Cc1c(C(F)(F)F)cc(-c2ccccc2Cl)[nH]c1=O,28µM,.,.,.,-110,.
Cc1csc(SCC(=O)Nc2ccc(F)cc2Cl)n1,.,/,.,.,?,.[15.4 µM]
COc1ccc(-c2ccnc3[nH]n(-c4ccccc4)c(=O)c23)cc1,.,.,.,.,.,.[15.4 µM]
CC(C)Cc1cc(C(=O)Nc2sc3c(c2C#N)CCC3)no1,.,.,.,.,-66.0,?
CCOC(=O)C1=C(CSc2n[nH]c(N)n2)NC(=O)NC1C (stereo unspecified),.,.,.,.,.,.
N#Cc1ccccc1NC(=O)CN1CCN(Cc2ccccc2)CC1,35.5µM,.,.,.,.,.[15.4 µM]
CN(C)c1ccc(/C=N/n2c(-c3ccccc3Br)n[nH]c2=S)cc1,?,.,.,.,-93.6,.
COc1ccccc1N1CCN(C(=O)c2cc3c(C)nc4ccccc4c3o2)CC1,.,.,.,.,-62.3,.
CCOC(=O)c1c(C)n(C)c2cc(-c3cccc(C(F)(F)F)c3)c(O)cc12,.,.,.,.,.,.
COc1ccccc1NC(=O)CSc1nc2ccccc2c(=O)n1C,35.5µM,.,.,.,.,.
COc1ccccc1NC(=O)c1ccc(-c2nn(C)c(=O)c3ccccc23)cc1,39.8µM,.,.,.,.,.[15.4 µM]
Cc1cccc(CNC(=O)c2oc3c(c2C)-c2nn(Cc4ccccc4Cl)cc2CC3)c1,/,.,/,/,-66.1,/
COc1ccccc1NC(=O)COc1ccc(-c2nn(C)c(=O)c3ccccc23)cc1,28.2µM,.,.,.,.,.[15.4 µM]
COc1ccc(-c2csc(NC(=O)CN3C(=O)CCC3=O)n2)cc1,.,.,.,.,.,.
COC(=O)c1c(C)nsc1NC(=O)Oc1ccccc1,.,.,.,.,.,4.5µM
NC(=S)n1[nH]c(-c2ccc([N+](=O)[O-])cc2)c(N=Nc2cccc([N+](=O)[O-])c2)c1=O,14.1µM,.,.,.,.,.
Oc1ccc(Nc2nc(-c3ccc(Cl)cc3)nc3ccccc23)cc1,/,.,/,/,?,/
O=C(CCC1CCCCC1)Nc1c2c(nn1-c1ccc(F)cc1)CS(=O)C2 (stereo unspecified),.,.,.,.,.,.
Cn1c(=O)c2[nH]c(CCCc3ccc([N+](=O)[O-])cc3)nc2n(C)c1=O,.,/,/,/,.,16µM
SMILES,gsp antagonist,RXFP1 agonist,Tb PFK block,p53 reactivator,RXFP1 antagonist,gsp ag
O=[n+]1c2c(n([O-])c3cc(F)c(N4CCCC4)cc31)CCC2,39.8µM,/,/,/,.,.
Cn1nc(-c2ccc(OCC(=O)Nc3ccccc3)cc2)c2ccccc2c1=O,?,.,.,.,.,.
COc1ccc(N(C)C(=O)c2cc3c(s2)-c2ccccc2OC3)cc1,/,.,/,/,-64.2,/
CCC(CC)C(=O)c1c[nH]c(C(=O)OC)c1,.,.,.,.,.,.[15.4 µM]
Nc1nonc1-n1nnc(C(=O)N/N=C/c2ccc(Br)cc2)c1-c1ccc2c(c1)OCO2,?,.,.,.,?,.
Cc1c(C(=O)Nc2nnc(C3CC3)s2)oc2c(Cl)cccc12,?,.,.,.,.,.
CC(=O)Nc1ccc2c(c1)Cc1c-2cc(Cl)c(NC(C)=O)c1Cl,.,/,/,/,.,.[15.4 µM]

# Compound activity from PubChem BioAssay.
